# Results filed as inconclusive are left out. Activity calls are given as the source filed them. Calls follow the shape of the dose curve; as a rule, active = well fitted cell-killing curve with a large enough effect; inconclusive = small, poorly fitted or top-dose-only effect, or effect the other way; inactive = no such curve, though single readings can be large or run the other way.
# Assay: Quantitative High-Throughput drug screen in 47 multiple myeloma cell lines against the NCATS MIPE library collection: H1112_PLB cell viability assay (AID 1918967; also: nearly all actives have a fitted effect of over 30% in size)
# Details: H1112 myeloma cells viability, ATP luminescence, 48 h; series mostly up to 45.8 µM; viability: at the top concentration
# Description: PI: Beverly A. Mock Ph.D.
# Laboratory of Cancer Biology and Genetics,
# Center for Cancer Research, National Cancer Institute,
# National Institute of Health, Bethesda, Maryland
# Drug resistance and disease progression are common in multiple myeloma (MM) patients, underscoring the need for new therapeutic combinations. […] We hypothesized that effective combinations would reduce MYC expression and enhance p16 activity. […] These preclinical data identify potentially useful drug combinations for evaluation in drug-resistant MM and reveal potential mechanisms of combined drug sensitivity.
# Described herein is the primary MIPE qHTS used to cherrypick compounds. Validated compounds were then further tested for potential synergistic activiy.
# [1] Peat TJ, Gaikwad SM, Dubois W, Gyabaah-Kessie N, Zhang S, Gorjifard S, Phyo Z, Andres M, Hughitt VK, Simpson RM, Miller MA, Girvin AT, Taylor A, Williams D, D'Antonio N, Zhang Y, Rajagopalan A, Flietner E, Wilson K, Zhang X, Shinn P, Klumpp-Thomas C, McKnight C, Itkin Z, Chen L, Kazandijian D, Zhang J, Michalowski AM, Simmons JK, Keats J, Thomas CJ, Mock BA. Drug combinations identified by high-throughput screening promote cell cycle transition and upregulate Smad pathways in myeloma. Cancer Lett. 2023 Aug 1;568:216284. doi: 10.1016/j.canlet.2023.216284. Epub 2023 Jun 24. PMID: 37356470; PMCID: PMC10408729.
# SEQUENCE No. (e.g., 1, 2, 3, etc.); […] (e.g., Cells, Incubation, Reagent, etc.); VALUE and DESCRIPTION.
# 1; Cells; 5 uL; white, solid bottom 1536-well Greiner assay plate.
# 2; Compounds; 23 nL; Kalypsis pin tool (Wako USA) equipped with a 1536-well pin head to transfer to the assay plates.
# 3; Incubation; 48 hours; 37C incubation.
# 4; Reagent;5uL; CellTiter Glo (Promega).
# 5; Detector; 425V; Luminescence; Viewlux PerkinElmer.
# NOTES (numbers refer to Sequence numbers above)
# 1. The cell-based screening methods employed in this study were like those previously published. Briefly, the corresponding myeloma cell lines were screened in 1,536-well plates with 500 cells, 5-uL per well for inhibition of cell viability (assessed by measuring ATP levels with CellTiterGlo).
# 2. NCATS MIPE 4.0 library of approved and investigational drugs were added using the Kalypsis pin tool. Wells treated with DMSO only for 100% viability and media only wells for 0% viability were used as controls.
# 3. The assay plates were covered and incubated for 48 hours in a 37C, 5% CO2 incubator with controlled humidity.
# 4. After 48 hours, CellTilter-GloTM luminescent substrate mix (Promega) reagent was added to the assay plate and plates we incubated for 5 min at room temperature.
# 5. Signal was measured as median relative luminescence units on a ViewLux (PerkinElmer) multiplate reader.
# [1] Heske CM, Davis MI, Baumgart JT, Wilson K, Gormally MV, Chen L, Zhang X, Ceribelli M, Duveau DY, Guha R, Ferrer M, Arnaldez FI, Ji J, Tran HL, Zhang Y, Mendoza A, Helman LJ, Thomas CJ. Matrix Screen Identifies Synergistic Combination of PARP Inhibitors and Nicotinamide Phosphoribosyltransferase (NAMPT) Inhibitors in Ewing Sarcoma. Clin Cancer Res. 2017 Dec 1;23(23):7301-7311. doi: 10.1158/1078-0432.CCR-17-1121. Epub 2017 Sep 12. PMID: 28899971; PMCID: PMC6636827.
# Potency is read from the fitted curve at half-maximal effect.
SMILES,Potency,viability
C=CCON=C(C[C@H]1O[C@@H]2O[C@]3(C)CC[C@@H]4[C@H](C)CC[C@@H]([C@H]1C)[C@@]24OO3)[C@H]1O[C@@H]2O[C@]3(C)CC[C@H]4[C@H](C)CC[C@@H]([C@@H]1C)[C@@]24OO3,469 nM (active),–
COC[C@H]1OC(=O)c2coc3c2[C@@]1(C)C1=C(C3=O)[C@@H]2CC[C@H](O)[C@@]2(C)C[C@@H]1OC(C)=O,1050 nM (active),–
COc1ccc(N(C(=O)Oc2c(C)cccc2C)c2ccnc(Nc3ccc(N4CCN(C)CC4)cc3)n2)c(OC)c1,372 nM (active),–
C[C@@H]1[C@H](O)[C@@H](C)C=CC=CCCC=CC=CC=CC=C[C@H](O[C@H]2O[C@@H](C)[C@H](O)[C@@H](N)[C@@H]2O)CC2O[C@](O)(C[C@@H](O)[C@H](O)CC[C@@H](O)C[C@@H](O)C[C@@H](O)CC(=O)O[C@H]1C)C[C@H](O)[C@H]2C(=O)O,–,115% (inactive)
CC(C)(C)[C@]1(O)C[C@@H]2OC(=O)C[C@@]23C(=O)O[C@@H]2OC(=O)[C@H](O)C213 (stereo not given in full),–,112% (inactive)
COC1=CC(C)=C[C@@H](C)[C@@H](O)[C@@H](C)CC(C)=CC=C[C@H](OC)[C@H]([C@@H](C)[C@@H](O)[C@H](C)[C@@]2(O)C[C@@H](O)[C@H](C)[C@@H](C(C)C)O2)OC1=O,1660 nM (active),–
CC(C)(C)c1cc(C=C(C#N)C#N)cc(Br)c1O,16600 nM (active),–
CC[C@@]1(O)C(=O)OCc2c1cc1n(c2=O)Cc2cc3ccccc3nc2-1,59 nM (active),–
CC(C)N[C@@H]1CCn2c(=O)[nH]c3cccc(c32)[C@@H]1O,7430 nM (active),–
CCOC(=O)c1c(C(C#N)=CN)c2ccc(Cl)c(Cl)c2n1C,–,91.9% (inactive)
CCN(CC)C(=O)c1ccc(C2=CC3(CCNCC3)Oc3cccc(O)c32)cc1,–,119% (inactive)
CC(C)[C@]12O[C@@H]1[C@@H]1O[C@]13[C@]1(O[C@H]1C[C@@H]1C4=C(CC[C@@]13C)C(=O)OC4)[C@H]2O,–,5.72% (inactive)
N#C[C@H](O[C@@H]1O[C@H](CO[C@@H]2O[C@H](CO)[C@H](O)[C@H](O)[C@H]2O)[C@H](O)[C@H](O)[C@H]1O)c1ccccc1,26400 nM (active),–
CCOC(=O)c1cncn1[C@H](C)c1ccccc1,–,90.7% (inactive)
CC(=Cc1csc(C)n1)[C@@H]1C[C@H]2O[C@]2(C)CCC[C@H](C)[C@@H](O)[C@@H](C)C(=O)C(C)(C)[C@@H](O)CC(=O)O1,–,31.7% (inactive)
COc1ccc2c(c[n+](C)c3c4cc5c(cc4ccc23)OCO5)c1OC,7430 nM (active),–
CSCC[C@@H](NC(=O)[C@@H](Cc1ccccc1)NC(=O)CNC(=O)CNC(=O)[C@@H](N)Cc1ccc(O)cc1)C(=O)O,–,113% (inactive)
CC[C@@H]1[C@@H](C)O[C@@](O)([C@@H](C)[C@H](O)[C@H](C)[C@H]2OC(=O)C=CC=C[C@@H](C)[C@@H]([C@@H](C)[C@@H](O)[C@H](C)[C@@]3(O)C[C@H](O[C@H]4C[C@H](O)[C@H](O)[C@H](C)O4)[C@H](CC)[C@@H](C)O3)OC(=O)C=CC=C[C@@H]2C)C[C@H]1O[C@H]1C[C@H](O)[C@H](O)[C@H](C)O1,1050 nM (active),–
C[C@]12CC[C@H]3[C@@H](CCC4=CC(=O)CC[C@@]43C)[C@H]1CC[C@H]2O,–,110% (inactive)
O=C(Oc1ccc([N+](=O)[O-])cc1)N1CCC(C(O)(c2ccc3c(c2)OCO3)c2ccc3c(c2)OCO3)CC1,10500 nM (active),–

SMILES,Potency,viability
CCOP(=O)(OCC)C(C)NC(=O)N(CCCl)N=O (stereo not given),–,102% (inactive)
C#CC1(O)CCC2C3CCC4=CC(=O)CCC4(C)C3CCC21C (stereo not given),–,93.4% (inactive)
CC(=CCCC1=CCC(C2=CC(=O)OC2O)OC1O)CCC1=C(C)CCCC1(C)C (stereo not given),–,91.9% (inactive)
COc1ccc(C(=O)c2c(C)n(CCN3CCOCC3)c3cc(I)ccc23)cc1,16600 nM (active),–
CC[C@H]1C=CC=CC[C@@H](C)[C@H](O)[C@@](C)(O)C(=O)[C@@H](C)[C@H](O)[C@@H](C)C(=O)[C@@H](C)[C@H](O)[C@@H](C)C=CC(=O)O[C@@H]2[C@@H](C)[C@H](CC1)O[C@]1(CC[C@H](C)[C@H](C[C@@H](C)O)O1)[C@H]2C,5.3 nM (active),–
COC(=O)[C@@H](N)CCCN=C(N)N[N+](=O)[O-],–,128% (inactive)
C[C@@H]1CC[C@@]2(OC1)O[C@H]1C[C@H]3[C@@H]4CC=C5C[C@@H](O[C@@H]6O[C@H](CO)[C@@H](O[C@@H]7O[C@@H](C)[C@H](O)[C@@H](O)[C@@H]7O)[C@H](O)[C@@H]6O[C@@H]6O[C@@H](C)[C@H](O)[C@@H](O)[C@@H]6O)CC[C@]5(C)[C@@H]4CC[C@]3(C)[C@@H]1[C@H]2C,4690 nM (active),–
CCCCCC[C@H]1C(=O)O[C@H](C)[C@H](NC(=O)c2cccc(NC=O)c2O)C(=O)O[C@@H](C)[C@@H]1OC(=O)CC(C)C,132 nM (active),–
CC(C)(O)C=CC(=O)[C@](C)(O)[C@H]1[C@H](O)C[C@]2(C)[C@@H]3CC=C4[C@@H](C=C(O)C(=O)C4(C)C)[C@]3(C)C(=O)C[C@@]12C,2090 nM (active),–
Oc1ccc2c3c1O[C@H]1c4[nH]c5c(c4C[C@@]4(O)[C@@H](C2)N(CC2CC2)CC[C@]314)C[C@@]1(O)[C@H]2Cc3ccc(O)c4c3[C@@]1(CCN2CC1CC1)[C@H]5O4,–,101% (inactive)
C[C@]12Cc3cn[nH]c3C[C@@H]1CC[C@@H]1[C@H]2CC[C@@]2(C)[C@H]1CC[C@]2(C)O,–,98.5% (inactive)
Clc1ccccc1C(c1ccccc1)(c1ccccc1)n1cccn1,–,111% (inactive)
C[C@@]12OC(=O)[C@]1([C@@H](O)[C@@H]1C=CCCC1)NC(=O)[C@H]2CCCl,23.5 nM (active),–
CN1[C@H]2CC(O)C[C@H]1[C@H]1O[C@H]12 (stereo not given in full),16600 nM (active),–
CC(=O)N(C)c1cccc(-c2ccnc3c(C(=O)c4cccs4)cnn23)c1,–,99.4% (inactive)
COc1cccc2c1[C@]13CCN(CC4CC4)[C@H](C2)[C@]1(OC)CCC(=O)C3,–,99.5% (inactive)
CCOC(=O)Nc1ccc(NCc2ccc(F)cc2)cc1N,10500 nM (active),–
C[C@]12CCC(=O)C(O)=C1CC[C@@H]1[C@H]3CCC(=O)[C@@]3(C)CC[C@@H]12,–,93% (inactive)
CN(C)[C@@H]1C(=O)C(C(N)=O)=C(O)[C@@]2(O)C(=O)C3=C(O)c4c(O)cccc4[C@@](C)(O)[C@H]3[C@H](O)[C@@H]12,–,88% (inactive)
O=[N+]([O-])c1ncc[nH]1,–,89.3% (inactive)

# — PubChem BioAssay (NCATS)
